# Source: PubChem
# Compounds with a hit are over-represented: about 4.9% of the library has one in this group of screens.
# NLRP3 yeast inh – blocks the NALP3 inflammasome reconstituted in yeast | Yeast reconstituted NLRP3/ASC/caspase-1, beta-gal luminescence, 24 h | inhibition, % at 10 µM | 330,000 compounds, 0.39% hits | AID 2825;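 active = inhibition of 50% or more; inactive = inhibition below 50%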;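 note: plate controls were induced DMSO wells for no effect and uninduced yeast grown without galactose for full effect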
# tim23-1 inh – tim23-1 yeast growth inhibition. S. cerevisiae tim23-1 growth, BacTiter-Glo luminescence, 24 h. inhibition, % at 20 µM. 330,000 compounds, 1.3% hits;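 active = growth inhibition of the mutant yeast at or above 50%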;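 note: temperature-sensitive mutant grown at 25 °C; plate controls were DMSO-treated mutant yeast for no effect and medium wells lacking yeast for full effect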
# NALP1 yeast inh – NALP1 inhibition; AID 2071; inhibition, % at 10 µM; 280,000 compounds, 0.61% hits; S. cerevisiae NALP1/ASC/caspase-1 growth, X-gal OD620, 72 h; in the data active = inhibition mostly above about 24%, no sharp cut-off; inactive = mostly below about 32%
# SKKanGAS inh – inhibitors of SKKanGAS S. pyogenes growth in kanamycin (SK-promoter or general growth effect); BacTiter-Glo, 6 h; inhibition, % at 7.5 µM; 300,000 compounds, 1.3% hits; AID 1662;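 active = mean replicate score, as percent of positive control median, at least 50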;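 note: strain carries kanamycin resistance gene driven by streptokinase promoter and grows in 40 µg/ml kanamycin; loss of luminescence reflects streptokinase promoter inhibition or plain growth inhibition; 0% = median of DMSO wells and 100% = positive control at its reference dose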
# tim10-1 inh – growth inhibitors of tim10-1 mutant yeast | S. cerevisiae tim10-1 ts strain growth, BacTiter-Glo, 24 h | inhibition, % at 20 µM | 330,000 compounds, 2.2% hits;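 active = inhibition of at least 40%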;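 note: mutant grown at 25 °C; 0% = DMSO wells with yeast and 100% = wells holding no yeast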
# TIM10 inh – TIM10 yeast growth inhibition; 330,000 compounds, 1.4% hits; inhibition, % at 10 µM; S. cerevisiae TIM10 strain growth, BacTiter-Glo luminescence, 24 h;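 active = inhibition of 40% or more at the single tested concentration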;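 note: wild-type TIM10 isogenic control strain grown at permissive 25 °C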
# tim10 confirm – confirmation of TIM10 yeast growth inhibitors; shares compounds with TIM10 inh; S. cerevisiae tim10 strain growth, BacTiter-Glo luminescence, 24 h; inhibition, % at 10 µM; 4,600 compounds, 63% hits;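 active = inhibition of yeast growth at or above a set limit in either of two replicates at 10 µM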;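 note: this counterscreen used the strain with wild-type TIM10; 0% = yeast with DMSO and 100% = medium wells lacking yeast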
# * hit, by the source's call; x = not tested or not shown.
SMILES,NLRP3 yeast inh,tim23-1 inh,NALP1 yeast inh,SKKanGAS inh,tim10-1 inh,TIM10 inh,tim10 confirm
CC(=O)c1cccc(N=Nc2c(C)[nH]c3ccccc23)c1,26,17,30,-6,21,41*,29
COc1cc(/C=C(/C(=O)c2cccs2)c2nc3ccccc3[nH]2)ccc1O,-8,25,-5,5,38,43*,34*
O=C(Nc1ccc(S(=O)(=O)N2CCCC2)cc1)c1cc(F)c(F)cc1Cl,8,36,0,-1,38,41*,33*
C/C(=N\Nc1ccc(Cl)cc1)c1ccccn1,9,40,9,-3,32,52*,34*
Cc1ccc(C(=O)Nc2cccc(NC(=O)c3ccc(C)cc3)n2)cc1,29,-6,x,3,5,0,x
CCOC(=O)c1c(C)[nH]c(C(=O)OCC(=O)N(CC(C)C)C2CCS(=O)(=O)C2)c1C (configuration not stated),7,-10,x,x,-6,6,x
COc1ccccc1N(C)S(=O)(=O)c1ccc(C(=O)NCCc2ccc(F)cc2)cc1,5,39,4,3,29,46*,51*
COc1ccc(Cn2c(-c3ccc(C)cc3)c[n+]3ccccc23)cc1,3,-3,x,1,37,42*,51*
CN1CC(=O)N(CC(=O)Nc2ccc3c(c2)CCC3)C1=O,4,12,-21,-5,0,10,x
CC(=O)c1ccc(NC(=O)COC(=O)CC2CC3CCC2C3)cc1 (configuration not stated),-9,39,x,x,-2,10,x
CC(OC(=O)c1ccc([N+](=O)[O-])s1)C(=O)Nc1ncc(Cl)cc1Cl (configuration not stated),4,23,8,11,24,44*,2
Cc1ccc(C)c(-n2[nH]c3c4c(ccc3c2=O)C(=O)c2ccccc2C4=O)c1,21,46,7,29,26,53*,73*
COc1ccccc1CC(NC(C)=O)C(=O)NC1CCN(C(=O)Nc2ccc(F)cc2)CC1 (configuration not stated),15,4,2,2,-14,12,x
C=CC[N+](C)(C)CCN1C(=O)C2C(c3ccccc3)C=CC(c3ccccc3)C2C1=O (configuration not stated),12,-3,27,-5,3,3,x
CC1CCCC(NC(=O)CN2CCN(S(=O)(=O)c3ccc(Br)s3)CC2)C1C (configuration not stated),7,35,x,x,34,20,x
CCOc1ccc2nc3cc(NCc4ccc(OC)cc4)ccc3c(N)c2c1,20,47,15,13,38,83*,75*
COc1ccc(NC(=O)Nc2cccc3c2O[C@H](CN(C)S(=O)(=O)c2c(C)noc2C)[C@@H](C)CN([C@H](C)CO)C3=O)cc1,-4,-2,x,x,-2,10,x
CN1CCC(=NNC(=O)CN(c2ccc([N+](=O)[O-])cc2)S(=O)(=O)c2ccccc2)CC1,20,8,-3,4,9,40*,31*
NC(=S)NC1CC2C=CC1C2 (configuration not stated),8,13,19,3,6,13,x
COC(=O)c1cccnc1-n1c(=O)c2cccnc2n(Cc2cccc([N+](=O)[O-])c2)c1=O,-12,20,-17,-14,12,-1,x
O=C(Nc1nccc(-c2cccs2)n1)c1ccccc1Cl,-4,4,1,8,16,7,x
O=C(C[C@@H]1C/C=C\C[C@H](Cc2ccc(F)cc2)C(=O)OC[C@H]2CCCN2C1=O)N[C@H](CO)Cc1ccccc1,-7,-11,x,x,8,-6,x
CC(C)[C@H](NC(=O)N1c2ccccc2NC(=O)[C@@H]1C(C)C)C(=O)N[C@@H](Cc1c[nH]c2ccccc12)C(=O)O,9,-13,0,3,-4,4,x
CCc1ccc(S(=O)(=O)/N=C2\C=CC(=O)c3ccccc32)cc1,0,27,16,x,26,22,x
COc1ccc(-c2nn(-c3ccccc3)cc2/C=N/NC(=S)NC(C)C)cc1OC,4,43,8,18,36,48*,49*
SMILES,NLRP3 yeast inh,tim23-1 inh,NALP1 yeast inh,SKKanGAS inh,tim10-1 inh,TIM10 inh,tim10 confirm
CCOC(=O)Cn1nc(-c2ccccc2)c2ccccc2c1=O,10,16,-2,9,7,4,x
COc1ccc(/C=C/C(=O)Nc2ccc(OC)nc2)cc1,30,-27,37,-10,-38,-20,x
Cc1ccc(C2CC2c2n[nH]c(=S)n2-c2ccc(Cl)cc2)cc1 (configuration not stated),40,31,-8,3,27,51*,42*
Cc1ccc(/C=N/NC(=O)NN(C)c2ncc(C(F)(F)F)cc2Cl)cc1,25,19,7,4,29,41*,45*
COC(=O)[C@]1(C)N[C@H](CN(C)C(=O)c2ccc(F)cc2)[C@@H]2C(=O)N(C)C(=O)[C@@H]21,1,3,x,x,15,3,x
CCOC(=O)c1ccc(NC(=O)CCS(=O)(=O)c2ccc(Br)s2)cc1,2,26,-6,2,39,44*,18
O=C(c1ccc(Br)cc1)C(CN1CCOCC1)c1ccccc1 (configuration not stated),20,-20,39*,-21,-123,51*,60*
CCC(C)NC(=O)COc1ccc(OCc2ccccc2)cc1 (configuration not stated),-39,13,-22,-13,26,42*,34*
Cc1cc2nc(C)n3c4ccccc4nc3n2n1,16,43,-14,5,38,59*,45*
O=C(NCCCN1CCOCC1)C1CCN(S(=O)(=O)c2cccc(Cl)c2Cl)CC1,29,-7,x,-10,-23,-2,x
COc1cccc(-n2c(-c3ccccc3)c[nH]c2=S)c1,35,7,-2,-1,-9,12,x
CCOC(=O)c1sc(=NC(=O)c2ccc(C)cc2)n(C)c1C,21,35,-3,-9,9,42*,20
COc1cc(C(=S)N2CCOCC2)ccc1OC(=O)c1ccc([N+](=O)[O-])cc1[N+](=O)[O-],12,13,0,3,18,44*,37*
c1ccc(C2CC(c3ccccc3)C(c3ccccc3)N2)cc1 (configuration not stated),-14,23,7,20,16,22,x
O=C(CNCCC1=CCCCC1)Nc1ccccc1N1CCCCC1,-13,33,-31,1,28,40*,24
Cc1ccc(CN2CCN(/N=C/c3cc(Br)cc(Br)c3O)CC2)c(C)c1,9,33,33,-8,6,-9,x
O=C(Nc1ccc(Cl)c(Cl)c1)O/N=C/c1ccncc1,6,8,10,56*,29,43*,-24
COC(=O)C1N[C@@H]([C@@H](NC(=O)COc2ccccc2)C(=O)NCc2ccsc2)SC1(C)C (some centres not stated),1,5,x,0,13,1,x
CSc1cccc(NC(=O)CCc2ccccc2)c1,16,17,0,-7,9,-1,x
